Measured values published in PubChem BioAssay AID1159580 (chemical genetic matrix, 2015).
Screen size: about 5,500 compounds; about 2,000 (36%) were called active. Roughly 18% stayed inconclusive and do not appear here. No stated cut-off is given here; in the data, active means normalized growth mostly below about 0.91 (no sharp cut-off); inconclusive means no clear call, values can overlap the other calls; inactive means mostly above about 0.92. This is one part of the list.

Assay: chemical genetic growth profiling, strain panel (AID 1159580);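 further: tested at 20 µM; growth read once vehicle control cultures reached saturation at 30 °C; 1 = growth at the plate median or of vehicle wells; lower values mean less growth of the strain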
Settings: growth OD
[1] = S. cerevisiae deletion strains, locus YAL013W, strain DEP1, hits give low values
[2] = S. cerevisiae deletion strains, locus YBR229C, strain ROT2, hits give low values
[3] = S. cerevisiae deletion strains, locus YCL061C, strain MRC1, hits give low values
[4] = S. cerevisiae deletion strains, locus YDL101C, strain DUN1, hits give low values
[5] = S. cerevisiae deletion strains, locus YDL134C, strain PPH21, hits give low values
[6] = S. cerevisiae deletion strains, locus YDR150W, strain NUM1, hits give low values
[7] = S. cerevisiae deletion strains, locus YEL061C, strain CIN8, hits give low values
[8] = S. cerevisiae deletion strains, locus YGR078C, strain PAC10, hits give low values
[9] = S. cerevisiae deletion strains, locus YHR030C, strain SLT2, hits give low values
[10] = S. cerevisiae deletion strains, locus YHR087W, strain rtc3, hits give low values
[11] = S. cerevisiae deletion strains, locus YJR043C, strain POL32, hits give low values
[12] = S. cerevisiae deletion strains, locus YJR075W, strain HOC1, hits give low values
[13] = S. cerevisiae deletion strains, locus YLR039C, strain RIC1, hits give low values
[14] = S. cerevisiae deletion strains, locus YLR058C, strain SHM2 (second series), hits give low values
[15] = S. cerevisiae deletion strains, locus YLR085C, strain ARP6, hits give low values
[16] = S. cerevisiae deletion strains, locus YLR262C, strain YPT6, hits give low values
[17] = S. cerevisiae deletion strains, locus YML094W, strain GIM5, hits give low values
[18] = S. cerevisiae deletion strains, locus YMR219W, strain ESC1, hits give low values
[19] = S. cerevisiae deletion strains, locus YMR263W, strain SAP30, hits give low values
[20] = S. cerevisiae deletion strains, locus YNL153C, strain GIM3, hits give low values
[21] = S. cerevisiae deletion strains, locus YNL298W, strain CLA4 (second series), hits give low values
[22] = S. cerevisiae deletion strains, locus YNL322C, strain KRE1, hits give low values
[23] = S. cerevisiae deletion strains, locus YNR030W, strain Alg12, hits give low values
[24] = S. cerevisiae deletion strains, locus YOL006C, strain TOP1, hits give low values
[25] = S. cerevisiae deletion strains, locus YPL055C, strain LGE1, hits give low values
[26] = S. cerevisiae deletion strains, locus YPL241C, strain CIN2, hits give low values
[27] = S. cerevisiae deletion strains, locus YPR135W, strain CTF4, hits give low values

Measured: normalized growth

Clc1cccc(-c2csc(Nc3cccnc3)n2)c1
inactive: [1] 0.935 | [2] 0.998 | [3] 0.957 | [4] 1.04 | [5] 0.997 | [6] 0.954 | [7] 0.993 | [8] 0.979 | S. cerevisiae deletion strains, locus YGR229C, strain SMI1, hits give low values 1 | [9] 0.729 | [10] 0.974 | S. cerevisiae deletion strains, locus YJL187C, strain SWE1, hits give low values 0.957 | [11] 0.921 | [12] 0.978 | [13] 0.951 | [14] 0.99 | [15] 0.839 | [16] 1 | [17] 0.971 | [18] 0.992 | [19] 0.914 | [20] 0.971 | [21] 0.881 | [22] 1 | [23] 0.968 | [24] 0.979 | [25] 0.839 | [26] 0.915 | [27] 0.884 | S. cerevisiae strains, strain wild type, hits give low values 0.997

Clc1ccc(-c2csc(-c3ccno3)n2)s1
active: [5] 0.565 | [7] 0.89 | [9] 0.484 | [13] 0.57 | [14] 0.932 | [15] 0.644 | [16] 0.777 | [18] 0.937 | [24] 0.655 | [26] 0.81
inactive: [1] 0.942 | [2] 0.958 | [3] 0.985 | [4] 0.915 | [6] 1.01 | [8] 0.96 | [10] 0.954 | [11] 1.01 | [12] 0.929 | [17] 0.868 | [19] 0.952 | S. cerevisiae deletion strains, locus YMR307W, strain GAS1, hits give low values 0.702 | S. cerevisiae deletion strains, locus YNL128W, strain TEP1, hits give low values 0.939 | [20] 1 | [21] 0.899 | [22] 0.97 | [23] 0.9 | [25] 0.851 | [27] 0.741
